Only some compounds are listed: those with a hit (about 12% of all), similar ones and a draw of the others.
PI5P4Ka inh: qHTS for Inhibitors of phosphatidylinositol 5-phosphate 4-kinase (PI5P4K); Phosphatidylinositol 5-phosphate 4-kinase type-2 alpha (Homo sapiens), P48426; PI5P4Kalpha enzyme, ADP-Glo luminescence, 60 min; hits give low values; max response, %; 330,000 tested, 1.2% active; AID 652105, 2013; active = max response of -50% or lower; inconclusive = between -30% and -50%; inactive = -30% or higher; note: value at the top dose of about 77 µM
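Compounds were pin-transferred onto PI5P4Kalpha and substrate in HEPES pH 7.4 buffer with EGTA, CHAPS and 5% DMSO. ATP (5 microM final) started the reaction, which ran 60 minutes at room temperature before ADP-Glo detection.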
HP1b binding inh: HTS for Inhibitors of HP1-beta Chromodomain Interactions with Methylated Histone Tails. Chromobox protein homolog 1 (Homo sapiens), P83916. AlphaScreen HP1-beta / biotin-H3K9me3 peptide binding. Potency, µM (top dose mostly 114 µM), hits mostly inhibitors. 390,000 tested, 0.56% active; note: nearly all actives have a fitted effect of over 70% in size
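AlphaScreen: HP1-beta (50 nM) preformed 30 min with biotin-H3(1-18)K9me3 peptide (50 nM) in PBS pH 7.4, 0.01% Tween-20. Compound added for 30 min at RT, then streptavidin donor/nickel chelate acceptor beads (10 ug/mL) for 30 min.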
G9a block: qHTS Assay for Inhibitors of Histone Lysine Methyltransferase G9a; G9a H3K9 monomethylation, AlphaScreen, 2 h; Potency, µM (doses to about 102 µM), usual class: inhibitors; 350,000 tested, 8.8% active; note: nearly all actives have a fitted effect of over 75% in size
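G9a (20 nM) was preincubated 15 min with compound, then reacted 2 h at room temperature with 500 nM biotin-H3K9 peptide and 20 µM SAM. Monomethyl-H3K9 detected by AlphaScreen using anti-H3K9me1 antibody.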
PLK1 PBD block: qHTS for Inhibitors of PLK1-PDB (polo-like kinase 1 - polo-box domain): Primary Screen; Serine/threonine-protein kinase PLK1 (Homo sapiens), P53350; Plk1 PBD binding of FITC phosphopeptide, fluorescence polarization; Potency, µM, actives largely listed as inhibitors; 360,000 tested, 2.8% active; note: series mostly up to about 57 µM; nearly all actives have a fitted effect of over 65% in size
JMJD2A Tudor inh: qHTS Assay for Inhibitors of JMJD2A-Tudor Domain | AlphaScreen JMJD2A-Tudor / H3K4me3 peptide binding | Potency, µM (top dose mostly 114 µM), usual class: inhibitors | 390,000 tested, 4.4% active; note: nearly all actives have a fitted effect of over 50% in size
BAZ2B inh: qHTS Assay for Inhibitors of BAZ2B | Bromodomain adjacent to zinc finger domain protein 2B (Homo sapiens), Q9UIF8 | Potency, µM (top dose mostly 114 µM), most hits filed as inhibitors | 360,000 tested, 4.4% active | AlphaScreen BAZ2B-H3K14Ac peptide displacement; note: nearly all actives have a fitted effect of over 60% in size
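BAZ2B (50 nM) with biotin-H3(5-23)K14Ac peptide (50 nM) in PBS pH 7.4, 0.01% Tween-20, preformed 30 min, then compound 30 min at room temperature; top concentration 110uM. AlphaScreen streptavidin donor/nickel chelate acceptor beads (10 ug/mL final), 20 min dark, signal read.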
Hits are given with their value; n = inactive; u = inconclusive; x = no result shown; [ ] = another dose, or the depositor's remark. Unless noted, calls come from the whole dose curve; as a rule, active = well fitted curve in the direction sought with a large enough effect; inconclusive = small, poorly fitted or top-dose-only effect, or another doubt; inactive = no such curve, though single readings can be large; an effect the other way counts as inactive or inconclusive.

SMILES	PI5P4Ka inh	HP1b binding inh	G9a block	PLK1 PBD block	JMJD2A Tudor inh	BAZ2B inh
Cc1nn(-c2ccccc2)c(C)c1/C=C/C(=O)OCC(=O)Nc1ncc(Cl)cc1Cl	n	n	u	n	u	n
Cn1ncc(SCc2ccccc2)c(Cl)c1=O	n	n	n	n	n	n
O=C1CSC(=Nc2ccccc2[N+](=O)[O-])N1	n	n	n	n	n	n
CCCc1cc(C(=O)Nc2c(C)nn(Cc3ccc(Cl)c(Cl)c3)c2C)no1	x	n	n	x	n	n
O=C1NC[C@H](CCCCN2CCN(CCc3ccccc3)C(=O)C2=O)N(Cc2ccccc2)C1=O	n	x	x	n	x	x
CCNc1ccccc(-c2ccc3ccccc3n2)c1=O	n	n	n	n	n	n
CCCn1c2ccccc2c2cnn(CC(=O)N(CCCOC(C)C)Cc3ccco3)c(=O)c21	x	n	u	x	u	n
S=C(NCc1ccc(Cl)cc1)NCc1ccccn1	n	n	n	n	n	n
Cc1[nH]ccc2cc3nc4ccccc4c3cc12	n	x	x	n	x	x
COc1cc(/C=N/NC(=O)c2ccccc2)ccc1O	n	n	n	n	n	n
O=C1/C(=C\c2cccnc2)Sc2ccccc21	n	n	n	24µM	79µM	n
O=S(=O)(Nc1nc2ccccc2nc1N1CCN(CCO)CC1)c1cc(F)ccc1F	n	n	7.1µM	n	n	n
COc1ccc(C(=O)C2CCN(S(=O)(=O)c3ccc4c(c3)OCCO4)CC2)cc1	x	n	n[12.7 µM]	n	n	n
COc1cc(OC)cc(-c2sc3ccc(OC)cc3c2C#CCCO)c1	n	n	n[0.501 µM]	n	n	u
CC(=O)Nc1ccc(NC(=O)CCCCCN2C(=O)c3ccccc3C2=O)cc1	n	n	n	n	n	n
COC(=O)c1c(-c2ccc(Cl)cc2)noc1N1CCN(c2cccc(C(F)(F)F)c2)CC1	x	n	n	x	n	n
CC[n+]1c(C)cc(C)n1-c1ccccc1	n	n	50.1µM	n	u	x
C=CCn1c(SCC(=O)N(CC)C2CCS(=O)(=O)C2)nc2scc(-c3ccccc3)c2c1=O (stereo unspecified)	n	n	x	n	n	x
Cc1ccc(/C=C/c2nc3ccccc3[nH]2)o1	-66.0	u	11.2µM	26.7µM	50.1µM	n
CCOC(=O)c1cnc2ccc(C(=O)OC)cc2c1Nc1ccc(N2CCOCC2)cc1	x	u	12.6µM	x	50.1µM	17.8µM
COc1cc(OC)cc(N2C(=O)CSC23C(=O)Nc2ccccc23)c1 (stereo unspecified)	x	n	u	x	n	n
Cc1c(Cl)cccc1NC(=O)c1ncn[nH]1	n	n	11.2µM	n	25.1µM	20µM
NC(=O)CSc1nnc(-c2cc3ccccc3o2)n1Cc1ccccc1	n	n	u	n	n	n
O=C1C(=O)N(CCN2CCOCC2)C(c2cccnc2)/C1=C(/O)c1ccc(Cl)cc1 (stereo unspecified)	n	n	50µM	n	n	n
CCc1nc2ccc(C(=O)Nc3ccc(Cl)c(Cl)c3)cn2c1N(C)Cc1ccc(OC)cc1	n	x	x	n	x	x
SMILES	PI5P4Ka inh	HP1b binding inh	G9a block	PLK1 PBD block	JMJD2A Tudor inh	BAZ2B inh
Cc1cccc(C)c1-n1cccc1/C=C1\SC(=S)N(c2cccc(C(=O)O)c2)C1=O	u	u	u	u	u	50µM
CCOC(=O)C1=C(C)N(CCCC(=O)O)C(=O)NC1c1ccc2ccccc2c1 (stereo unspecified)	-75	n	x	n	n	x
Cc1ccc(S(=O)(=O)N(CC(=O)Nc2ccccc2C(=O)O)c2cccc(Cl)c2C)cc1	u	n	n	30µM	n	n
Cc1ccc(S(=O)(=O)NCC(=O)OCC(=O)N(C)C2CCS(=O)(=O)C2)cc1 (stereo unspecified)	n	n	n	n	n	n
Cc1nn(CC(=O)Nc2cccc(C(F)(F)F)c2)c(=O)c2cccn12	n	n	u	26.7µM	u	n
COc1cccc(CN(CC(=O)NC2CCCC2)C(=O)c2csnn2)c1	n	n	n	n	n	n
O=C(c1ccc(Cl)c(S(=O)(=O)N2CCOCC2)c1)N1CCOCC1	n	n	n	n	n	n
Cc1nnc(SCC(=O)NC2CCCCC2)n1-c1ccccc1	n	x	x	n	x	x
CN(CC(=O)Nc1ccc(Cl)cc1F)S(=O)(=O)c1ccc2c(c1)n(C)c(=O)c(=O)n2C	x	n	u	x	n	n
CC1Cc2cccc3c(O)c(C(=O)c4nn[nH]n4)c(=O)n1c23 (stereo unspecified)	n	n	8.91µM	n	u	u
N#CC1=C(N)OC2=C(CC/C2=C\c2ccccc2)C1c1ccccc1 (stereo unspecified)	u	u	45µM	u	u	89µM
COc1ccc(Nc2nc(C(=O)N(CCO)Cc3ccccc3)cs2)cc1	n	n	45µM	n	n	50µM
Cc1cnc(CNc2nc(-c3cccc(NS(C)(=O)=O)c3)nc3ccccc23)cn1	x	x	n[0.501 µM]	x	x	x
O=C(O)/C=C/C(=O)Nc1ccccc1SC(F)(F)C(F)(F)C(F)(F)F	n	n	44.7µM	n	u	n
Cc1ccc(/C(O)=C2\C(=O)C(=O)N(CCc3c[nH]c4ccccc34)C2c2cccnc2)cc1 (stereo unspecified)	n	n	50µM	n	u	n
COc1cc2c(cc1OC)C(=O)CCC2	n	n	x	n	n	x
COc1ccc(C2C3=C(CCCC3=O)Nc3nc(-c4cc(OC)c(OC)c(OC)c4)nn32)cc1OC (stereo unspecified)	x	n	40µM	n	n	n
O=C(CN1CCOCC1)OCCCc1ccccc1	n	n	n[2.33 µM]	n	n	n
COc1cc(/C=C2/C(=O)N(c3ccc(C(=O)O)cc3)N=C2C)cc(OC)c1O	n	u	40µM	n	n	u

Screens (PubChem BioAssay)
